Assay results reported in PubChem BioAssay AID602192 (The Scripps Research Institute Molecular Screening Center, 2012).
In all, about 2,400 compounds went through this assay and about 750 (31%) were called active. The list is a sample of the results. A number with no mark means an inactive call.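 How the source made its calls: active means mean activation across replicates above the hit cutoff set in the earlier primary screen (cut at about 8% in these data); inactive means the rest.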

What follows are molecules tested against Melanocortin receptor 4 (Homo sapiens) (UniProt P32245) (assay: activators of MC4R arrestin recruitment – cell-based, luminescence, U2OS, confirmation (AID 602192)). Conditions: U2OS MC4R beta-arrestin recruitment, at 8.9 µM, active compounds read high, scaled DMSO 0%, Melanotan II 100%.
Chain of Melanocortin receptor 4 (Homo sapiens) (P32245 whole entry, looked up): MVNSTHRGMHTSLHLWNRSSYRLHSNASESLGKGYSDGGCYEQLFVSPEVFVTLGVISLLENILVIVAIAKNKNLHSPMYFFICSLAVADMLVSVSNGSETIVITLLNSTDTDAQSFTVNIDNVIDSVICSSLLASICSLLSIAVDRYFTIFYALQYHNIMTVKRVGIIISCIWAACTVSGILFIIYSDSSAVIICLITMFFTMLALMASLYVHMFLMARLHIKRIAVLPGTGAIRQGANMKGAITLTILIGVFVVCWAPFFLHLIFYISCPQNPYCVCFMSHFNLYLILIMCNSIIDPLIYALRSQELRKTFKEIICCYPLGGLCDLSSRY

Compound | activation
O=C(N/N=C/c1ccc(OC(=O)c2ccccc2Cl)cc1)c1ccc(O)cc1 | 10.9% (active)
CCOC(=O)c1c(-c2ccc(C)cc2C)csc1NC(=O)CSc1nnnn1C | -1.45%
COc1cccc(NC(=S)NC(=O)c2c(Cl)c(C)nn2C)c1 | 0.75%
COCCNc1nc(Nc2ccccc2Cl)c2sc(-c3ccccc3)cc2n1 | 11.8% (active)
CCN(CC)S(=O)(=O)c1ccc(C)c(NC(=O)COc2ccc(Br)cc2Cl)c1 | 12.9% (active)
CCOC(=O)c1nn(-c2ccccc2F)c2nc(Nc3ccccc3)cc(=O)n12 | 2.15%
COc1ccccc1NC(=O)Nc1nnc(Cc2ccc(F)cc2)s1 | 4.89%
COc1cc(/C=C(\C#N)C(=O)Nc2ccc3ccccc3c2)c([N+](=O)[O-])cc1OC | 5.51%
COc1ccc(/C=N/NC(=O)Nc2ccc3nsnc3c2)c(OC)c1 | -0.12%
O=C(NC(=S)Nc1cccc2c(O)cccc12)c1cccc(Br)c1 | 14.4% (active)
CN(C)C(=O)c1cccc(-c2cnc3c(NC=O)cc(-c4ccc(F)cc4)cn23)c1 | 9.94% (active)
CSc1nc2sc3c(c2c(=O)[nH]1)CCc1ccccc1-3 | 9.67% (active)
CCN(CC)C(=O)Oc1ccc(Br)cc1C(=O)Nc1ccc(F)c(Cl)c1 | -3.02%
Cc1cccc(NC(=O)Nc2cccc(Oc3c(F)c(F)c(F)c(F)c3F)c2)c1 | -1.61%
CCN1CCN(CCNC(=O)c2ccc(/C=C3/Sc4ccccc4N(Cc4cccc(C)c4)C3=O)cc2)CC1 | 9.47% (active)
CC(=O)Nc1cc(-c2ccccc2N(C)C)cn2c(-c3ccc(F)c(Cl)c3)cnc12 | 26% (active)
O=C(CCCCCn1c(=S)[nH]c2cc3c(cc2c1=O)OCO3)N1CCN(c2ccc(F)cc2)CC1 | 5.47%
Cc1ccccc1NC(=O)c1ccc(COc2ccc3c(C)cc(=O)oc3c2)cc1 | 28.2% (active)
O=C(NC1CCCCCC1)c1cccnc1Sc1ccc(Cl)cc1 | 0.48%
O=C(/C=C/c1c(Cl)cccc1Cl)NCc1ccccc1 | -0.28%
Cc1cc(OCc2cc(C(=O)NCc3cc(C(C)C)no3)no2)cc(C)c1Cl | -1.7%
Cc1nn2cc(-c3ccc(Cl)cc3)cnc2c1Br | -1.24%
COc1ccc(C(N)c2csc(NC(=O)Nc3cccc(C(F)(F)F)c3)n2)cc1 (stereo not given) | 11.5% (active)
CC(=O)c1cccc(-c2cnc3c(NC=O)cc(-c4ccc(N(C)C)cc4)cn23)c1 | 17.7% (active)
C=CCn1c(SCC(=O)c2ccc(Br)cc2)nnc1C(C)NC(=O)Cc1ccc(OC)cc1 (stereo not given) | 3.84%
